Test results from PubChem BioAssay (EPA / NIEHS).
Results filed as inconclusive are left out. Active and inactive are the calls of the source. Rule for the calls, unless noted: active = hit-call score of the fitted dose curve at least 0.9, where 1 is the maximum; inactive = score below 0.9.

test system: not listed separately; assay: CCTE_Mundy_HCI_Cortical_Synap_Neur_Matur_SynapseCount: CCTE's Synaptogenesis and Neurite Maturation Assay in rat cortical cells for Synapse Count, Mundy Lab (AID 2284218); details: not given
Outline: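 Rat primary cortical cultures, AraC at DIV 5, chemical dosing DIV 7 to DIV 12 (288.33 h). Fixed cells stained for MAP2, synaptophysin and Hoechst; synapses per neuron counted by high-content imaging, loss of signal versus DMSO.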

Sequence of Tumor necrosis factor (Homo sapiens) (P01375 whole entry, looked up): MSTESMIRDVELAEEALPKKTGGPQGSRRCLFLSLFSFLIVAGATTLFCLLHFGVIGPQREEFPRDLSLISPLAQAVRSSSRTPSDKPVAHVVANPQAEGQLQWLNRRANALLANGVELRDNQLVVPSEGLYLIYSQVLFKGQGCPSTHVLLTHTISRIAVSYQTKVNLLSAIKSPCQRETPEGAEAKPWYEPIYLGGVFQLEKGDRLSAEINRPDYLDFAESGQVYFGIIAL

| SMILES | outcome | AC50 |
| --- | --- | --- |
| CSC(=O)c1cccc2nnsc12 | inactive | – |
| S=C(S)NCCNC(=S)S.[Mn+2].[S-]C([S-])=NCCN=C([S-])[S-].[Zn+2] | inactive | – |
| CC(C)(c1ccc(O)cc1)c1ccc(O)cc1 | – | 50 µM (active) |
| CC1(C)C(C=C(Cl)Cl)C1C(=O)OCc1cccc(Oc2ccccc2)c1 (stereo unspecified) | – | 9.11 µM (active) |
| Cc1nn(C)c(Oc2ccccc2)c1C=NOCc1ccc(C(=O)OC(C)(C)C)cc1 | – | 0.0023 µM (active) |
| C#CCOC(=O)[C@@H](C)Oc1ccc(Oc2ncc(Cl)cc2F)cc1 | inactive | – |
| O=C(O)c1ccccc1 | inactive | – |
| S=C([S-])NCCNC(=S)[S-].[Mn+2] | inactive | – |
| CCCN(CCC)C(=O)SCC | inactive | – |
| CCN(CC)C(=O)c1cccc(C)c1 | inactive | – |

test system: not listed separately; assay: CCTE_Mundy_HCI_hN2_NOG_NeuriteCount: CCTE's Neurite Outgrowth Assay in human hN2 cells for Neurite Count, Mundy Lab (AID 2284219; active = hit-call score of the fitted dose curve at least 0.9, where 1 is the maximum); details: not given
Outline: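 In this morphology assay, hNP1-derived neurons received test chemical 2 h post-plating and were fixed two days later in warm paraformaldehyde/sucrose containing Hoechst 33342. Neurites, labelled by rabbit anti-βIII-tubulin (1:800) and Alexa Fluor-488 (1:500), were counted automatically.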

| SMILES | AC50 | outcome |
| --- | --- | --- |
| CC(C)(c1ccc(O)cc1)c1ccc(O)cc1 | 77.3 µM (active) | – |
| CC1(C)C(C=C(Cl)Cl)C1C(=O)OCc1cccc(Oc2ccccc2)c1 (stereo unspecified) | – | inactive |
| O=C(O)c1ccccc1 | – | inactive |
| S=C([S-])NCCNC(=S)[S-].[Mn+2] | – | inactive |

test system: not listed separately; assay: CCTE_Mundy_HCI_hN2_NOG_NeuriteLength: CCTE's Neurite Outgrowth Assay in human hN2 cells for Neurite Length, Mundy Lab (AID 2284220; active = hit-call score of the fitted dose curve at least 0.9, where 1 is the maximum); details: not given
Outline: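 Using βIII-tubulin immunofluorescence and Hoechst nuclear counterstain, this component quantifies neurite length in hNP1-derived neurons.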

| SMILES | AC50 | outcome |
| --- | --- | --- |
| CC(C)(c1ccc(O)cc1)c1ccc(O)cc1 | 78.8 µM (active) | – |
| CC1(C)C(C=C(Cl)Cl)C1C(=O)OCc1cccc(Oc2ccccc2)c1 (stereo unspecified) | – | inactive |
| O=C(O)c1ccccc1 | – | inactive |
| S=C([S-])NCCNC(=S)[S-].[Mn+2] | – | inactive |

test system: not listed separately; assay: CCTE_Mundy_HCI_hN2_NOG_NeuronCount: CCTE's Neurite Outgrowth Assay in human hN2 cells for Neuron Count, Mundy Lab (AID 2284221; active = hit-call score of the fitted dose curve at least 0.9, where 1 is the maximum); details: not given
Outline: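 Read-out is the number of betaIII-tubulin-positive neurons imaged by automated high-content analysis, with DMSO as negative control.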

| SMILES | AC50 | outcome |
| --- | --- | --- |
| CC(C)(c1ccc(O)cc1)c1ccc(O)cc1 | 50 µM (active) | – |
| CC1(C)C(C=C(Cl)Cl)C1C(=O)OCc1cccc(Oc2ccccc2)c1 (stereo unspecified) | 20.2 µM (active) | – |
| O=C(O)c1ccccc1 | – | inactive |
| S=C([S-])NCCNC(=S)[S-].[Mn+2] | – | inactive |

test system: not listed separately; assay: CCTE_Mundy_HCI_Cortical_Synap_Neur_Matur_NeuriteCount: CCTE's Synaptogenesis and Neurite Maturation Assay in rat cortical cells for Neurite Count, Mundy Lab (AID 2284222); details: not given;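 for outcome: exposure from day 7 to day 12 in vitro with readout at day 12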
Outline: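 Rat cortical neurons, 96-well; AraC DIV 5; chemical + media change DIV 7; end DIV 12. Fix PFA/Hoechst, anti-MAP2 + anti-synaptophysin IF. HCI neurite count vs DMSO baseline.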

| SMILES | outcome | AC50 |
| --- | --- | --- |
| CSC(=O)c1cccc2nnsc12 | inactive | – |
| S=C(S)NCCNC(=S)S.[Mn+2].[S-]C([S-])=NCCN=C([S-])[S-].[Zn+2] | inactive | – |
| CC1(C)C(C=C(Cl)Cl)C1C(=O)OCc1cccc(Oc2ccccc2)c1 (stereo unspecified) | inactive | – |
| Cc1nn(C)c(Oc2ccccc2)c1C=NOCc1ccc(C(=O)OC(C)(C)C)cc1 | – | 0.00454 µM (active) |
| C#CCOC(=O)[C@@H](C)Oc1ccc(Oc2ncc(Cl)cc2F)cc1 | inactive | – |
| O=C(O)c1ccccc1 | inactive | – |
| CCCN(CCC)C(=O)SCC | inactive | – |
| CCN(CC)C(=O)c1cccc(C)c1 | inactive | – |

test system: not listed separately; assay: CCTE_Mundy_HCI_Cortical_Synap_Neur_Matur_CellBodySpotCount: CCTE's Synaptogenesis and Neurite Maturation Assay in rat cortical cells for Cell Body Spot Count, Mundy Lab (AID 2284223); details: not given
Outline: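 Rat cortical neurons; AraC @ DIV 5; dose + media change DIV 7; fix DIV 12; anti-MAP2/anti-synaptophysin IF, Hoechst; HCI count of soma synaptophysin puncta/neuron; DMSO = negative control.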

| SMILES | outcome | AC50 |
| --- | --- | --- |
| CSC(=O)c1cccc2nnsc12 | inactive | – |
| S=C(S)NCCNC(=S)S.[Mn+2].[S-]C([S-])=NCCN=C([S-])[S-].[Zn+2] | inactive | – |
| CC(C)(c1ccc(O)cc1)c1ccc(O)cc1 | inactive | – |
| CC1(C)C(C=C(Cl)Cl)C1C(=O)OCc1cccc(Oc2ccccc2)c1 (stereo unspecified) | inactive | – |
| Cc1nn(C)c(Oc2ccccc2)c1C=NOCc1ccc(C(=O)OC(C)(C)C)cc1 | – | 0.00403 µM (active) |
| C#CCOC(=O)[C@@H](C)Oc1ccc(Oc2ncc(Cl)cc2F)cc1 | inactive | – |
| O=C(O)c1ccccc1 | inactive | – |
| S=C([S-])NCCNC(=S)[S-].[Mn+2] | inactive | – |
| CCCN(CCC)C(=O)SCC | inactive | – |
| CCN(CC)C(=O)c1cccc(C)c1 | inactive | – |

test system: not listed separately; assay: CCTE_Mundy_HCI_hNP1_Pro_ResponderAvgInten: CCTE's Proliferation Assay in human neuroprogenitor cells, Mundy Lab (AID 2284224; active = hit-call score of the fitted dose curve at least 0.9, where 1 is the maximum;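 note: human neural progenitor cells hNP1 derived from WA09 embryonic stem cells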); details: not given
Outline: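 Human neuroprogenitors (hNP1, WA09 lineage) receive test chemical after 40 to 44 hours of attachment. A four-hour BrdU pulse begins twenty hours later, followed by fixation and high content imaging; signal is referenced to DMSO controls.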

| SMILES | outcome | AC50 |
| --- | --- | --- |
| CC(C)(c1ccc(O)cc1)c1ccc(O)cc1 | inactive | – |
| CC1(C)C(C=C(Cl)Cl)C1C(=O)OCc1cccc(Oc2ccccc2)c1 (stereo unspecified) | inactive | – |
| Cc1nn(C)c(Oc2ccccc2)c1C=NOCc1ccc(C(=O)OC(C)(C)C)cc1 | – | 7.65 µM (active) |
| C#CCOC(=O)[C@@H](C)Oc1ccc(Oc2ncc(Cl)cc2F)cc1 | – | 50 µM (active) |
| CCCN(CCC)C(=O)SCC | inactive | – |
| CCN(CC)C(=O)c1cccc(C)c1 | inactive | – |

read-out: not listed separately; assay: BSK_BT_PBMCCytotoxicity: PBMC Cytotoxicity Assessment in the BioMAP Diversity Plus: BT Assay (AID 2284225); details: primary human B cells with PBMC;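 note: PBMC viability measured by Alamar Blue dye reduction fluorescence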
Outline: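 PBMC (75,000/well) pretreated with compound 1 h, then activated with SEB and TSST-1 (20 ng/mL each final), incubated 90 h; Alamar Blue added 6 h, fluorescence read at 546/580 nm. Fitted relative to DMSO.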

| SMILES | outcome | AC50 |
| --- | --- | --- |
| CCC(C)OC(=O)N1CCCCC1CCO (stereo unspecified) | inactive | – |
| N#CSCSc1nc2ccccc2s1 | – | 3.65 µM (active) |
| COCCO | inactive | – |

read-out: Secreted IgG (sIgG), gene 3500; assay: BSK_BT_sIgG: BioMAP Diversity Plus: BT Assay for Secreted IgG (sIgG) Biomarker Activity (AID 2284226); details: primary human B cells with PBMC
Outline: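 Human B cell plus PBMC co-culture; secreted IgG measured by ELISA 24 h after chemical dosing. Response fitted in positive direction relative to DMSO baseline.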

| SMILES | outcome | AC50 |
| --- | --- | --- |
| CCC(C)OC(=O)N1CCCCC1CCO (stereo unspecified) | inactive | – |
| N#CSCSc1nc2ccccc2s1 | – | 3.18 µM (active) |
| COCCO | inactive | – |

read-out: not listed separately; assay: BSK_BT_Bcell_Proliferation: Viability Assessment in the BioMAP Diversity Plus: BT Assay for B cell Proliferation (AID 2284227); details: primary human B cells with PBMC
Outline: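 Human B cell/PBMC co-culture; test chemical added; 72 h; TCA fix (10%), 0.1% SRB stain, A560 for total protein as a proliferation read-out; positive-direction fit vs DMSO baseline.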

| SMILES | outcome | AC50 |
| --- | --- | --- |
| CCC(C)OC(=O)N1CCCCC1CCO (stereo unspecified) | inactive | – |
| N#CSCSc1nc2ccccc2s1 | – | 5.47 µM (active) |
| COCCO | inactive | – |

read-out: Interleukin 6 (IL6), IL6 (gene 3569); assay: BSK_BT_xIL6: BioMAP Diversity Plus: BT Assay for Interleukin 6 (IL6) Biomarker Activity (AID 2284228); details: primary human B cells with PBMC
Outline: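 B cells and peripheral blood mononuclear cells (human primary co-culture) were dosed with chemical, and after 24 h IL-6 released into the medium was measured by Luminex xMAP. Responses were analysed as gain of signal over DMSO control.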

| SMILES | outcome | AC50 |
| --- | --- | --- |
| CCC(C)OC(=O)N1CCCCC1CCO (stereo unspecified) | inactive | – |
| N#CSCSc1nc2ccccc2s1 | – | 4.1 µM (active) |
| COCCO | inactive | – |

read-out: Interleukin 17A (IL17A), IL17A (gene 3605); assay: BSK_BT_xIL17A: BioMAP Diversity Plus: BT Assay for Interleukin 17A (IL17A) Biomarker Activity (AID 2284229); details: primary human B cells with PBMC
Outline: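 Secreted IL-17A was the measured endpoint, read by Luminex xMAP multiplex in supernatants of a human B cell/PBMC co-culture harvested 24 h after chemical dosing. Signal increase relative to DMSO defined activity.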

| SMILES | outcome | AC50 |
| --- | --- | --- |
| CCC(C)OC(=O)N1CCCCC1CCO (stereo unspecified) | inactive | – |
| N#CSCSc1nc2ccccc2s1 | – | 4.06 µM (active) |
| COCCO | inactive | – |

read-out: Tumor necrosis factor (Homo sapiens) (UniProt P01375); assay: BSK_BT_xTNFa: BioMAP Diversity Plus: BT Assay for Tumor necrosis factor alpha (TNF-alpha) Biomarker Activity (AID 2284230); details: primary human B cells with PBMC
Outline: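 Read-out: Luminex xMAP quantitation of secreted TNF-alpha from a B cell/PBMC co-culture 24 h after compound addition. Signal analysed relative to DMSO vehicle, positive fitting direction.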

| SMILES | outcome | AC50 |
| --- | --- | --- |
| CCC(C)OC(=O)N1CCCCC1CCO (stereo unspecified) | inactive | – |
| N#CSCSc1nc2ccccc2s1 | – | 7.28 µM (active) |
| COCCO | inactive | – |

read-out: Vascular cell adhesion molecule 1 (VCAM1), VCAM1 (gene 7412); assay: BSK_MyoF_VCAM1: BioMAP Diversity Plus: MyoF Assay for Vascular cell adhesion molecule 1 (VCAM1) Biomarker Activity (AID 2284231); details: primary human lung fibroblasts
Outline: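 ELISA read-out of VCAM-1 on human lung fibroblasts 24 h after chemical treatment, with positive-direction curve fitting relative to DMSO controls. Parallel cultures were stained with sulforhodamine B for total protein to flag overt cytotoxicity.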

| SMILES | outcome | AC50 |
| --- | --- | --- |
| CCC(C)OC(=O)N1CCCCC1CCO (stereo unspecified) | inactive | – |
| N#CSCSc1nc2ccccc2s1 | – | 4.37 µM (active) |
| COCCO | inactive | – |

test system: not listed separately; assay: UKN2_HCS_IMR90_cell_viability: Viability Assessment in the University of Konstanz (UKN) Leist Lab Neural Crest Cell Migration Assay in human induced IMR90 Pluripotent Stem Cells (UKN2) (AID 2284233); details: not given;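 note: viability of neural crest cells differentiated from IMR90 iPSC measured by calcein-AM fluorescence imaging; cells exposed to compound for 24 h after a 24 h migration phase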
Outline: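 iPSC-derived (IMR90) neural crest cells seeded around silicone stoppers on PLO/laminin/fibronectin; after 24 h migration in N2-S with EGF/FGF, chemical added for 24 h. Calcein-AM/Hoechst stained 30 min, high-content imaged; bidirectional fit versus DMSO.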

| SMILES | AC50 | outcome |
| --- | --- | --- |
| Cc1nn(C)c(Oc2ccccc2)c1C=NOCc1ccc(C(=O)OC(C)(C)C)cc1 | 14 µM (active) | – |
| C#CCOC(=O)[C@@H](C)Oc1ccc(Oc2ncc(Cl)cc2F)cc1 | – | inactive |
| S=C([S-])NCCNC(=S)[S-].[Mn+2] | 16.1 µM (active) | – |
| CCCN(CCC)C(=O)SCC | – | inactive |
| CCN(CC)C(=O)c1cccc(C)c1 | – | inactive |

test system: not listed separately; assay: TAMU_HCS_1.5hr_SingleDonor1434_Cytotoxicity: Cytotoxicity Assessment using High-content Screening (HCS) Fluorescent Imaging for the Texas A&M University (TAMU) 1.5-hr Human Induced Pluripotent Stem Cell (iPSC)-derived Cardiotoxicity Assay (AID 2284234; active = hit-call score of the fitted dose curve at least 0.9, where 1 is the maximum); details: not given
Outline: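 Human iPSC-derived cardiomyocytes dosed at 0.2, 1, 10, 100 uM final (0.5% DMSO) for 90 min at 37 C. Hoechst 33342-stained nuclei counted by 10x high-content imaging; POD is EC10, a 10% drop in total cell count versus DMSO.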

| SMILES | outcome |
| --- | --- |
| c1ccc2[nH]c(-c3cscn3)nc2c1 | inactive |
| CC(C)(c1ccc(O)cc1)c1ccc(O)cc1 | inactive |
| CC(=O)[C@H]1CC[C@H]2[C@@H]3CCC4=CC(=O)CC[C@]4(C)[C@H]3CC[C@]12C | inactive |
| COCCO | inactive |
